In the library only some 7.9% were active in any assay of this set; here they are far more common.
MARV entry inh: qHTS for inhibitors of binding or entry into cells for Marburg Virus; Marburg virus pseudotyped entry inhibition, cell reporter; Potency, µM (doses to about 37.8 µM), without a hit: top-dose activity change, negative = inhibition, usual class: inhibitors; 1.8% of 300,000 active; calls by dose curve; tested in HEK293 cells; note: potency is the fitted concentration of half-maximal effect
HCV inh: qHTS Assay for Inhibitors of Hepatitis C Virus (HCV); Huh7.5.1 HCVcc-Cre infection, luciferase reporter, 44 h; Potency, µM (top dose mostly 41.8 µM), inactives show top-dose activity change, negative = inhibition, hits mostly inhibitors; 3.4% of 340,000 active; active = well fitted inhibition curve with a large enough effect; inconclusive = small, poorly fitted or top-dose-only effect, or another doubt; inactive = no such curve, though single readings can be large or run the other way; note: potency is the fitted concentration of half-maximal effect
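1,000 cells/well; 4 h culture; + compound; + HCVcc-Cre (~0.5 moi); 44 h; luciferase substrate, RT 15 min; read 15 sec.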
HCMV antiviral: qHTS Assay for inhibitors of the human cytomegalovirus (HCMV) | AID 1259415, 2018 | HFF cells, HCMV-luciferase reporter, 72 h; hits give low values | 4.5% of 410,000 active | activity change, negative = inhibition, % at 57.5 µM; in the data active = activity change below about -60%; inconclusive = no clear call, values can overlap the other calls; inactive = above about -39%
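Steps: HFFs plated, 16 h 37C; compounds added; HCMV-luciferase added to MOI 1 PFU/cell; 72 h 37C; OneGlo reagent, 5 min room temperature; luminescence read, normalized to controls.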
FMDV antiviral: High Throughput Screening for Foot and Mouth Disease Virus Antivirals. Potency, µM (series often up to 57.9 µM), inactives show top-dose activity change, negative = inhibition, usual class: inhibitors. 1.2% of 410,000 active. FMDV antiviral cell-based qHTS. AID 1159524, 2015; calls by dose curve; tested in HEK293T cells; note: read-out not given here; potency is the fitted concentration of half-maximal effect; nearly all actives have a fitted effect of over 45% in size
LASV entry inh: qHTS for Inhibitors of binding or entry into cells for Lassa Virus; Lassa virus pseudotype entry inhibition, cell reporter; Potency, µM (doses to about 37.9 µM), for the others: at the highest dose activity change, negative = inhibition, hits mostly inhibitors; 1.2% of 300,000 active; AID 540256, 2011; calls by dose curve; tested in HEK293 cells; note: potency is the fitted concentration of half-maximal effect; nearly all actives have a fitted effect of over 50% in size
Starred values were filed as active, the others as inactive; ? = inconclusive; . = no result given; [ ] = another dose, or the depositor's remark. % is set by controls: 0 for no effect and ±100 for the full control effect.

SMILES	MARV entry inh	HCV inh	HCMV antiviral	FMDV antiviral	LASV entry inh
COc1ccc(S(=O)(=O)CCC(=O)N2CCN(c3ccc(C(C)=O)cc3)CC2)cc1	?	-21%	31	-7%	?
O=C(c1cccc(S(=O)(=O)N2CCCC2)c1)c1cccc(S(=O)(=O)N2CCCC2)c1	?	?	-74*	?	?
Cc1ccc(C(=O)NNC(=O)CCC(=O)Nc2cc(C)on2)cc1	1%	29%	-21	-12%	7%
O=C(CN1CCN(C(C(=O)Nc2cc(C(F)(F)F)ccc2Cl)c2ccccc2)CC1)NC1CC1 (centres undefined)	.	?	-22	40µM*	.
c1ccc2c(Nc3nc(N4CCOCC4)c4ccccc4n3)cccc2c1	?	?	-32	28µM*	?
O=C(NC1CCCC1)c1cn(C2CCN(Cc3cccc4cccnc34)CC2)nn1	.	.	.	-7%	.
Cn1cccc1C1C=C(c2ccc(C(C)(C)C)cc2)Nc2ncnn21 (centres undefined)	.	?	-80*	-58%	.
Cc1ccc(Cl)cc1NC1=C/C(=N\S(=O)(=O)c2cccs2)c2ccccc2C1=O	?	10µM*	-99*	14µM*	6.5µM*
COc1ccc(CNC[C@H]2O[C@@H](n3ccc(=O)[nH]c3=O)[C@H](O)[C@@H]2O)cc1OC	.	6.3µM*	-13	-3%	.
COc1ccc(CCC(=O)NC(C)C)cc1	?	-1%	-86*	-3%	7%
O=C(N/N=C/c1c(F)c(F)c(F)c(F)c1F)c1cccc(S(=O)(=O)N2CCOCC2)c1	.	5%	-11	-9%	.
COc1ccc(-c2cc(C(=O)NCC3CCCCC3)[nH]n2)c(C)c1	.	.	-3	25%	.
Cc1nc(-c2ccc(F)cc2)c(CC(=O)Nc2ccc(C)c(S(=O)(=O)N3CCOCC3)c2)s1	5µM*	7.9µM*	.	?	?
COc1ccc(Cn2c(O)c(C=Nc3ccc(O)cc3)c3ccccc3c2=O)cc1	?	?	?	0%	?
COc1ccc2[nH]c3c(c2c1)CC(C)NC3=O (centres undefined)	.	-27%	-75*	10%	.
COc1ccccc1-c1nnc(SCC(=O)Nc2nc(-c3ccccc3)cs2)n1C	23µM*	?	-25	32µM*	23µM*
CCOc1ccc(C(=O)OCCN(CC)CC)cc1	-11%	-1%	-18	6%	-3%
Cc1ccccc1C(O)c1nnc(Nc2ccc(Oc3ccccc3)cc2)s1 (centres undefined)	.	.	-2	.	.
Cc1cn(CC(=O)NCCCc2ccccc2)c(=O)[nH]c1=O	.	2.8µM*	24	-15%	.
O=C(Nc1cc(Cl)cc2c1-c1ccc(Cl)cc1C2O)C(Cl)Cl (centres undefined)	?	11µM*	-15	-23%	13µM*
Oc1ccccc1-c1nc(NCCN2CCOCC2)c2ccccc2n1	1%	7.1µM*	38	?	5%
CCOC(=O)c1sc2nc(C)nc(SCC(=O)N(CC)C3CCS(=O)(=O)C3)c2c1C (centres undefined)	.	-9%	-73*	?	.
Clc1ccc(Nc2nc(NCCN3CCOCC3)nc(N3CCOCC3)n2)cc1	2.8µM*	-15%	.	-45%	?
COc1ccccc1CCC(=O)OCC(=O)c1c(N)n(CC(C)C)c(=O)n(C)c1=O	-10%	-14%	-3	?	-27%
Cc1ccc(O)c(NC2=C(Cl)C(=O)N(Cc3ccccc3)C2=O)c1	-46%[46.1 µM]	-19%	-2	7%	2%[46.1 µM]
SMILES	MARV entry inh	HCV inh	HCMV antiviral	FMDV antiviral	LASV entry inh
NNc1nc(C(F)(F)F)nc2ccccc12	1%[46.1 µM]	11%	22	-1%	-17%
Cn1c(=O)c2c(nc(N3CCCCC3)n2CCSc2nc3ccccc3s2)n(C)c1=O	-1%	?	-32	-23%	?
CCOC(=O)N1CCN(C(=O)C2CCCN(S(=O)(=O)c3cc(C)ccc3OC)C2)CC1 (centres undefined)	10%	6%	20	.	3%
N#Cc1sc2nc3c(cc2c1N)CCCC3	?	1%	-64*	0%	-1%
O=C(Nc1cccc(Cl)c1N1CCCC1)c1ccc([N+](=O)[O-])o1	-24%	?	2	-24%	-13%
Cn1cc([N+](=O)[O-])c(C(=O)NC2CCCCCC2)n1	.	4%	-3	-15%	.
Cc1cccc(C(=O)N(Cc2nc(-c3ccc(Cl)cc3)no2)C(C)C)c1	.	.	-5	0%	-9%[46.1 µM]
Cc1cccc(NC(=S)N(CCCN2CCCC2)Cc2cccn2Cc2ccc(Cl)cc2)c1	7.1µM*	?	-60*	-19%	?
O=[N+]([O-])c1ccc2nc(-c3ccccc3)oc2c1	.	0%	38	100%	.
Cc1cc(C)cc(NC(=O)C2CCN(S(=O)(=O)c3c(C)noc3/C=C/c3ccco3)CC2)c1	3%[46.1 µM]	.	-38	-25%	1%[46.1 µM]
CC(=Nc1ccc2c(c1)CCC2)c1c(O)n(C2CCCCC2)c(=O)[nH]c1=O	-4%	11%	-15	29%	-6%
COCCC1CCCCN1Cc1nc(N2CCCC2)c2cc(OC)c(OC)cc2n1 (centres undefined)	.	.	.	-2%	.
Cc1[nH]nc2c1C(c1cc(Br)cs1)C(C#N)=C(N)O2 (centres undefined)	?	?	-98*	?	-2%
NC(=S)NN=C1c2cc(OCCN3CCOCC3)ccc2-c2ccc(OCCN3CCOCC3)cc21	?	4µM*	.	18µM*	?
Cc1cc(C(=O)c2ccc(C(C)(C)C)cc2)c(NC(=O)CCl)s1	?	?	-65*	35µM*	?
CCSc1nc(N)nc2c1ncn2C1OC(CO)C(O)C1O (centres undefined)	21%	-2%	3	0%	15%
CCSc1nnc(NC(=O)Nc2cccc(C)c2)s1	?	-24%	-26	2%	?
CS(=O)(=O)c1ccc(C(=O)Nc2ccc(S(=O)(=O)N3CCCCC3)cc2)cc1	?	?	-28	-28%	-7%
O=C(CN1C(=O)NC2(CCCC2)C1=O)NNC(=O)c1ccccc1F	.	0%	-21	-2%	.
Cc1cc(OC(=O)c2ccc(C)c(C)c2)c([N+](=O)[O-])c(=O)[nH]1	.	10%	2	-16%	.
Cc1nnsc1S(=O)c1ccc(F)cc1 (centres undefined)	.	-1%	-69*	?	.
CCN1CCCC1CNC(=O)c1cnn(-c2nccc(-c3cccs3)n2)c1C1CC1 (centres undefined)	.	.	.	-9%	.
CCSc1ccccc1C(=O)N1CCN(c2ccc([N+](=O)[O-])cc2)CC1	?	10µM*	-30	?	?
CC(NC(=O)/C=C/c1ccccc1[N+](=O)[O-])C1CC2CCC1C2 (centres undefined)	-6%[46.1 µM]	-6%	?	-6%	1%
COc1cccc(-c2csc(NC(=O)Nc3ccccc3)n2)c1	.	11µM*	?	25µM*	.
Cc1cc(NC(=O)CSc2ccc(-c3ccc(Br)cc3)nn2)no1	.	-6%	19	10%	.
Cc1cc(C[n+]2ccsc2N)c2ncccc2c1	.	-5%	-15	-13%	.
